Results as given in PubChem BioAssay AID504773 (Broad Institute, 2011).
Measured potencies and affinities stand elsewhere. Calls of active or inactive are those of the source.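 Rule for the calls: active = polarization signal falls with dose and the fitted half-maximal concentration is at or below ten times the sample's top valid dose; inconclusive = flat curve at 30 to 70% inhibition, or poor fit; inactive = signal rises, flat within 30%, or potency beyond limit.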

These compounds were tested against Golgi-associated PDZ and coiled-coil motif-containing protein (Homo sapiens) (UniProt Q9HD26) (assay: potency against CAL PDZ-peptide interaction – biochemical, fluorescence polarization, Cerulean-tagged CAL PDZ, cherry-picks, dose response (AID 504773)). Details: CAL PDZ-peptide binding, 1 h; series mostly up to 50 µM.

outcome, inactive:
COc1ccc2ccccc2c1CN(C)Cc1ccccc1, COc1ccc(S(=O)(=O)N2CCOCC2)cc1NC(=O)CN1CCCCCC1, CC(CCCC(C)(C)O)NC(=O)c1ccc(OC2CCN(C(=O)C3CC3)CC2)cc1 (stereo not drawn), COc1ccc(C(=O)c2ccc(C)cc2)c(OC)c1OC, O=C(NCc1cccnc1)/C(=C/c1ccc(-c2cccc(C(F)(F)F)c2)o1)NC(=O)c1ccccc1, O=C(O)c1[nH]c2ccccc2c1C(c1ccccc1)c1c(C(=O)O)[nH]c2ccccc12, O=C(NCCN1C(=O)S/C(=C\c2ccc(Cl)c(Cl)c2)C1=O)C1COc2ccccc2O1 (stereo not drawn), COC(=O)c1ccc(CNC(=O)COC(=O)c2cc(Cl)nc(Cl)c2)cc1, O=C(CSc1nccc(=O)[nH]1)Nc1ccc(Oc2ccccc2)cc1, Cc1ccccc1CN(C)C(C)C(=O)Nc1ccccc1F (stereo not drawn), c1ccc(C2Nc3ccccc3Oc3ccccc32)cc1 (stereo not drawn), O=C(CNCc1ccccc1)Nc1ccc(F)cc1, CC1=C(C#N)C(Nc2ccc(Cl)cn2)(C(F)(F)F)C(=O)N1 (stereo not drawn), Cc1ccc(F)cc1N=Cc1c(O)c2ccccc2oc1=O, Cc1ccc(NC(=O)N2CCCC2C(=O)NCC2CCCO2)cc1 (stereo not drawn), CC12CNCC(C)(CN(C3(O)C(=O)Nc4ccc(Br)cc43)C1)C2=O (stereo not drawn), COCCN(C(=S)Nc1ccccc1OC)C1CCN(C(C)C)CC1, Cc1nn(C)cc1CN(C)C(=O)c1nn2c(c1Br)NC(c1cccs1)CC2C(F)(F)F (stereo not drawn)
